88 molecules from PubChem BioAssay AID1851 (National Center for Advancing Translational Sciences (NCATS), 2009) can be followed below.

Molecules are shown by their SMILES. “And” between values parts separate entries of the source, which are not always exact repeats. Identical values can stand only once. About 5,100 (32%) of roughly 16,000 compounds were called active. Not shown: some 25% with an inconclusive outcome. The list shows a part of the results. A number with no mark means an inactive call. Calls follow the shape of the dose curve; as a rule, active = well fitted curve in the direction sought with a large enough effect; inconclusive = small, poorly fitted or top-dose-only effect, or effect the other way; inactive = no such curve, though single readings can be large or run the other way.
% is scaled to controls: 0 for no effect and ±100 for the full control effect.

The experiment deals with Cytochrome P450 3A4 (Homo sapiens) (UniProt P08684). In words: Cytochrome panel assay with activity outcomes. As to conditions: recombinant CYP, pro-luciferin dealkylation, luminescence, p450-cyp3a4; series mostly up to 57.1 µM.
Chain of Cytochrome P450 3A4 (Homo sapiens) (P08684 whole entry, looked up): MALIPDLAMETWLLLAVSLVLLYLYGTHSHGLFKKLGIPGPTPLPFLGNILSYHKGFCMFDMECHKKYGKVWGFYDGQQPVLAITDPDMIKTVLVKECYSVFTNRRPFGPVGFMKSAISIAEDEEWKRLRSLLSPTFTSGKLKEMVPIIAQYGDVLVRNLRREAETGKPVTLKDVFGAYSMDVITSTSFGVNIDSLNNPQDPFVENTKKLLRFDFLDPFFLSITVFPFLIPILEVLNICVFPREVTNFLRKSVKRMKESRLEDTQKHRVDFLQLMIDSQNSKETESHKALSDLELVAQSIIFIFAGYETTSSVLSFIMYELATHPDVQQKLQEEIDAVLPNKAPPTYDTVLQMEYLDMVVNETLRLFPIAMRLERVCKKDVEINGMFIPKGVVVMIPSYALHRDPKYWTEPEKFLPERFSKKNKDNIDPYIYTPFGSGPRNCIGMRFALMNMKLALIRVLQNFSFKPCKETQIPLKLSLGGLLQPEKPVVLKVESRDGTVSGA
Turning to `CCc1c(O)nc(SCC(=O)NC(C)(C)C)n(-c2ccccc2)c1=O`, the activity, negative = inhibition was -1.41% [at 2.29 µM].
What is called AC50 is the midpoint of the concentration-response curve, whichever way the signal moves. For the molecule `CC(=O)N1CCC2(CCN(Cc3ccncc3)CC2)CC1`, the AC50 entry was “inactive”.
With `COCCn1c(=O)cnc2cnc(Nc3cccc(OC)c3)nc21`, the AC50 is 15.8 µM (active).
The same measure, in the same setting: the result for `CN1CCN(c2ncc3nc(-c4cccc(C#N)c4)c(=O)n(CCC#N)c3n2)CC1` reads “inactive”.
Same read-out and setting: for `COc1ccc(C(=O)N2CCC3(CCCN(Cc4cc(C(F)(F)F)cc(C(F)(F)F)c4)C3)CC2)cc1` the value was 10 µM (active).
Still for that read-out and setting: the result for `COC(=O)Nc1ccc2[nH]cc(CCNC(C)=O)c2c1` reads “inactive”; that for `CCC(C)N1C(=O)C2C(C(=O)Nc3cccc(OC)c3)C3C=CC2(O3)C1C(=O)NC1CCCCC1C` (stereo not drawn), 15.8 µM (active).
Consider `Cc1ccc(/C=C/C(=O)c2nc3ccccc3[nH]2)cc1`, for which the activity, negative = inhibition was -18.1% [at 2.29 µM].
As to `CCOc1c2ccc(C(=O)NCc3ccc(OC(F)(F)F)cc3)cc2nn1C`, the activity, negative = inhibition was 16.7% [at 2.29 µM].
In the case of `O=c1ccc(Oc2nc(N3CCOCC3)nc(N3CCOCC3)n2)n[nH]1`, the AC50 entry was “inactive”.
Turning to `c1ccc(-c2nccc(-c3ccc(-n4cnc5ccccc54)cc3)n2)nc1`, the AC50 result is “inactive”.
Still for that read-out and setting: the result for `CC(C)NC[C@@H](O)COc1cccc2ccccc12` reads “inactive”.
Same read-out and setting: for `COc1cccc(-c2nccc(NC3CCNCC3)n2)c1` the value was “inactive”.
Consider `Cc1ccc(CNC(=O)CN2C(=O)COc3ccc(C)cc32)cc1`, for which the AC50 is 1.78 µM (active).
On the same count and under the same terms, the result for `CCCCn1nc2cc(C(=O)NCC3CC3)ccc2c1OCC` reads “inactive”; that for `Cc1ccccc1-c1nc(-n2ccnc2)c2ccccc2n1`, 0.398 µM (active).
Turning to `CCCNc1[nH]c(=O)n(C)c(=O)c1N=O`, the activity, negative = inhibition was -16% [at 2.29 µM].
Take `COc1ccc(Cc2nnc(NC(=O)Cn3cnc4c3c(=O)n(C)c(=O)n4C)s2)cc1OC`: the activity, negative = inhibition was 4.73% [at 2.29 µM].
`O=C1CCCC2=C1C(c1ccc(Cl)cc1)C1C(=O)c3ccccc3C1=N2` (stereo not drawn): the AC50 is 14.1 µM (active).
The same measure, in the same setting: for `Cn1c(=O)cc(SCC(=O)NCCCN2CCOCC2)c2ccc(Cl)cc21` the value was 7.94 µM (active).
Same read-out and setting: for `Cc1noc(C)c1-c1cncnc1NCc1cccnc1` the value was 3.16 µM (active); for `Cc1ccc(Cn2cccc(NC(=O)NCc3ccccc3)c2=O)cc1`, “inactive”.
As to `Cn1c(=O)c2c(ncn2CN2CCN(Cn3cnc4c3c(=O)n(C)c(=O)n4C)CC2)n(C)c1=O`, the activity, negative = inhibition is 3.42% [at 11.4 µM].
In the case of `C[C@@H]1CC[C@@H]2C(=O)N3[C@@H](CC[C@@H](C)[C@@H]3c3ccc(-c4ccco4)cc3)C(=O)N2[C@H]1c1ccc(-c2ccco2)cc1`, the activity, negative = inhibition is -15.7% [at 11.4 µM].
Consider `CSc1ccccc1NC(=O)CSCc1ccc(C)cc1`, for which the activity, negative = inhibition is -20% [at 11.4 µM].
For `O=C(NC1CCCCC1)c1ccc(COCC(F)(F)F)o1`, the AC50 entry is “inactive”.
On the same count and under the same terms, for `COc1ccc(-c2cc(C(F)(F)F)nc(NC3CCCC3)n2)cc1OC` the value was 25.1 µM (active).
As for `CC(=O)/C=C/c1ccc2ccccc2n1`, the AC50 result was “inactive”.
Still for that read-out and setting: the result for `COc1cc(CNCc2cccs2)ccc1OCC(N)=O` reads “inactive”.
Same read-out and setting: the result for `COc1ccccc1-c1cncnc1Nc1ccc(F)cc1` reads 0.158 µM (active); that for `CN(C)CC(O)COc1ccc(C(C)(C)c2ccc(OCC(O)CN(C)C)cc2)cc1` (stereo not drawn), “inactive”; that for `Cc1n[nH]c(C)c1S(=O)(=O)N1CCOCC1`, “inactive”.
For `Cn1c(=O)[nH]c(=O)c2c1nc(CN(Cc1ccccc1)Cc1ccccc1)n2CCN1CCOCC1`, the concentration at half-maximal activity (AC50) is 4.47 µM (active).
For `Cn1c(=O)n2n(c1=O)[C@H]1[C@H](O)[C@H]3O[C@@H]3/C(=N/OC[C@@H](O)COCc3ccco3)[C@@H]1CC2`, the activity, negative = inhibition was -23.8% [at 11.4 µM].
The same measure, in the same setting: for `Cc1cc(Cc2cc(C)cc(C(C)(C)C)c2O)c(O)c(Cc2cc(C)cc(C(C)(C)C)c2O)c1` the value was -19.8% [at 11.4 µM]; for `O=C(NCCN1CCN(Cc2ccccc2)CC1)C1c2ccccc2C(=O)N2CCc3ccccc3C12` (stereo not drawn), -22.2% [at 2.29 µM].
`CCCC(=O)Nc1c(C)n[nH]c1C`: the AC50 result was “inactive”.
On the same count and under the same terms, the result for `O=C(OCCN1CCOCC1)C1(c2ccccc2)CCCCC1` reads 3.16 µM (active) and 1.58 µM (active).
Same read-out and setting: for `Cc1oc(-c2ccccc2F)nc1CS(=O)(=O)CC(=O)NCCCN(C)C1CCCCC1` the value was 10 µM (active); for `CCc1c2c(nc3ccc(OC)cc13)COC2`, 15.8 µM (active).
As for `O=C1C[C@@H](O)[C@@H](O)[C@H]2[C@@H]3C(=O)N(Cc4ccc5c(c4)OCO5)C(=O)[C@@H]3CC[C@H]12`, the AC50 was 3.98 µM (active).
Same read-out and setting: the result for `CC(C)Oc1cccc(-n2c(CCc3c[nH]c4ccc(Br)cc34)nc3ccccc3c2=O)c1` reads 3.98 µM (active); that for `COc1c(O)cc2c(c1O)[C@@H]1O[C@@H](CO)[C@@H](O)[C@@H](O)[C@@H]1OC2=O`, “inactive”.
On to `COC(=O)c1ccccc1OCC(=O)N1CCN(c2ccc(OC)cc2)CC1`, for which the activity, negative = inhibition was -29.6% [at 11.4 µM].
On the same count and under the same terms, the result for `O=C(O)[C@@H]1[C@@H](C(=O)NCc2ccccn2)[C@@H]2C=C[C@@H]1O2` reads -5.18% [at 11.4 µM].
Regarding `Nc1cc(Cl)nc(N/N=C/c2ccccc2[N+](=O)[O-])n1`, the AC50 was 14.1 µM (active).
Same read-out and setting: for `O=C(c1ccc(C(F)(F)F)cc1)c1c[nH]c(C(=O)NCCCn2ccnc2)c1` the value was 1 µM (active).
On to `C[C@H](CN(C)C)C(=O)c1ccccc1C(=O)O`, for which the activity, negative = inhibition is -12.4% [at 11.4 µM].
On the same count and under the same terms, the result for `O=C(O)NCc1ccccc1` (tested in a mixture with another compound) reads -3.33% [at 11.4 µM].
With `C[N+](C)(C)c1ccc([C@H](N)C(=O)O)cc1`, the activity, negative = inhibition was 1.95% [at 11.4 µM].
Regarding `COc1ccc(N2CCc3c(C)nc4c(OC)cc(OC)cc4c32)c(OC)c1`, the AC50 is 5.01 µM (active).
Turning to `Cc1noc(NS(=O)(=O)c2ccc(N)cc2)c1C`, the AC50 result is “inactive”.
Regarding `COc1ccc(Oc2ncc3ncc(=O)n(Cc4cccs4)c3n2)cc1`, the concentration at half-maximal activity (AC50) is 3.16 µM (active).
Still for that read-out and setting: the result for `C[C@]12CC3CC(N)(C1)C[C@@](C)(C3)C2` reads “inactive”.
For the molecule `COc1ccc(C/C(N)=N/OC(=O)Cc2ccccc2)cc1OC`, the AC50 is 3.16 µM (active).
The same measure, in the same setting: for `COc1ccc(CNc2ncnc3ccc(-c4ccc(C(=O)N(C)C)cc4)cc23)c(OC)c1` the value was 2.51 µM (active); for `Cc1cccc2c(SCC(=O)NCC3CCCO3)nc(-c3ccc(F)cc3)nc12` (stereo not drawn), “inactive”.
Consider `CCOc1ccc(NC(=S)NC(=O)/C=C/c2ccc(C)cc2)c([N+](=O)[O-])c1`, for which the AC50 entry is “inactive”.
On to `O=C(Nc1ccc(-c2cn3ccccc3n2)cc1)c1cc(Br)ccc1O`, for which the activity, negative = inhibition was -18.7% [at 11.4 µM].
For `Cc1nc(S(=O)(=O)c2cccc(Cl)c2)nc2c1CCC2`, the activity, negative = inhibition is 18.2% [at 2.29 µM].
Regarding `Cc1ccc(S(=O)(=O)/C(C#N)=C/c2c(N3CC(C)OC(C)C3)nc3ccccn3c2=O)cc1` (stereo not drawn), the AC50 is 1.41 µM (active).
On the same count and under the same terms, the result for `C/C(=C\c1ccco1)C1C(C#N)=C(N)Oc2n[nH]c(-c3ccccc3)c21` (stereo not drawn) reads 3.98 µM (active); that for `CSc1nc(C)c(CCOC(=O)c2cccc(C)c2)c(=O)[nH]1`, “inactive”.
On the same count and under the same terms, the result for `CN(Cc1cnc2nc(N)nc(N)c2n1)c1ccc(C(=O)N[C@H](CCC(=O)O)C(=O)O)cc1` reads “inactive”; that for `CN(C)c1nc2c(c(=O)[nH]c(=O)n2C)n1Cc1ccccc1Br`, “inactive”; that for `COc1ccc2cc3cc(C(=O)NCCN4CCN(c5ccccc5F)CC4)oc3nc2c1`, 14.1 µM (active).
The same measure, in the same setting: for `CN1CCN(C(c2ccccc2)c2ccccc2)CC1` the value was “inactive”.
For `COc1ccccc1CCn1c(=O)c(-c2ccccc2)nc2cncnc21`, the AC50 is 3.98 µM (active).
Same read-out and setting: the result for `COc1cccc(/C=N/Nc2nc(N3CCCC3)nc(N3CCCC3)n2)c1O` reads 10 µM (active); that for `COc1ccc(C2=NOC(C(=O)NCc3ccco3)C2)cc1OC` (stereo not drawn), “inactive”.
Same read-out and setting: for `Cc1[nH]nc2nc(SCC(=O)NCC3CCCO3)n(-c3ccc(Br)cc3)c(=N)c12` (stereo not drawn) the value was 11.2 µM (active); for `CC1(O)c2ccccc2C(=O)N1CCc1ccccc1F` (stereo not drawn), “inactive”.
Same read-out and setting: for `Cc1ccc(C(=O)CNc2nc3c(c(=O)[nH]c(=O)n3C)n2Cc2ccccc2)cc1` the value was 5.01 µM (active); for `C#CCSc1nnc(-c2sc(-c3ccccc3)nc2C)n1C`, 1 µM (active); for `Cn1cc(-c2nc3cncnc3n(CCN)c2=O)c2ccccc21`, 12.6 µM (active).
For the molecule `C[C@H](CO)NC(=O)[C@@H]1C[C@H]1[C@@H](NP(=O)(c1ccccc1)c1ccccc1)c1ccccc1`, the AC50 is 12.6 µM (active).
Still for that read-out and setting: the result for `COC(=O)c1ccc(C23CC2(C(NP(=O)(c2ccccc2)c2ccccc2)c2ccccc2)C3)cc1` (stereo not drawn) reads 3.16 µM (active); that for `Cn1c(C(=O)NCC2CCCO2)cc2c(=O)n3ccccc3nc21` (stereo not drawn), “inactive”; that for `FC(F)(F)c1cnc(N2CCC(=NOCc3ccc(Cl)cc3)CC2)c(Cl)c1`, “inactive”.
Same read-out and setting: for `COCC(=O)N1CCC2(CCCN(Cc3ccccc3OC)C2)CC1` the value was “inactive”.
On the same count and under the same terms, the result for `CCCc1nnc(NC(=O)C(CC)OC(=O)c2cc(C)nc3ccccc23)s1` (stereo not drawn) reads 12.6 µM (active); that for `CCOC(=O)c1ccccc1Oc1c(F)c(F)nc(NCCO)c1F`, “inactive”.
For the molecule `N[C@@H](Cc1ccccc1)C(=O)O`, the activity, negative = inhibition was -6.07% [at 11.4 µM].
For the molecule `Cc1ccccc1-c1cncnc1Nc1ccc(F)cc1`, the AC50 was 0.2 µM (active).
On the same count and under the same terms, the result for `Cc1cc([N+](=O)[O-])nn1Cc1ccccc1F` reads “inactive”.
Same read-out and setting: the result for `CCCC/C=C/C(NC(=O)c1ccccc1)c1ccccc1` (stereo not drawn) reads 15.8 µM (active); that for `CCN(CC)c1ccc2c(Cl)cc(=O)oc2c1`, 25.1 µM (active).
For `C=C1C=C(Br)C2(OCCCO2)[C@H]2OC12` (stereo partly drawn), the activity, negative = inhibition is -14.7% [at 11.4 µM].
